Laboratory results as given in PubChem BioAssay (Tox21).
Records with an inconclusive call do not appear. A number with no mark means an inactive call. The source made the active and inactive calls. Calls come from the whole dose curve; as a rule, active = well fitted activation curve with a large enough effect in the signal ratio in the repeat runs (not every such curve was filed as active); inconclusive = weak or mixed curves; inactive = flat fitted curve, though single readings scatter; the % refers to the signal ratio.

experiment: p53 small molecule agonists, cell-based qHTS assay (AID 1963582); conditions: HCT-116 p53RE-bla reporter, beta-lactamase FRET ratio, 16 h; series mostly up to 66 µM; activation: at the top concentration
Description: National Center for Advancing Translational Sciences [NCATS]
Division of Preclinical Innovation [DPI]
U.S. Environmental Protection Agency [EPA]
National Institutes of Environmental Health Sciences [NIEHS]
National Toxicology Program [NTP]
U.S. Food and Drug Administration [FDA]
p53, a tumor suppressor protein, is activated following cellular insult, including DNA damage and other cellular stresses. The activation of p53 regulates cell fate by inducing DNA repair, cell cycle arrest, apoptosis, or cellular senescence. The activation of p53, therefore, is a good indicator of DNA damage and other cellular stresses. […] The activation of the reporter gene under culture conditions can be detected by fluorescence intensity. This cell line was used to screen the Tox21 10K compound library in a 1536-well plate format and to identify agonists that activate the p53 signaling pathway.
Tox21 Assay Protocol Summary:
The p53RE-bla cells were dispensed at 4,000 cells/5 ul/well in 1536-well black wall/clear bottom plates using a Multidrop dispenser. After the assay plates were incubated at a 37 C/5% CO2 incubator for 5 hours, 23 nL of compounds dissolved in DMSO, positive controls or DMSO only was transferred to the assay plate by a pin tool. The plates were incubated at 37 C for 16 hours. After 1 uL of LiveBLAzerTM B/G FRET substrate was added using a Flying Reagent Dispenser, the plates were incubated at room temperature for 2 hours, and fluorescence intensity was measured by an Envision plate reader.
% is set by controls: 0 for no effect and ±100 for the full control effect; potency is the fitted concentration of half-maximal effect.

Compound | Potency | activation
CCOC(=O)C1(c2ccccc2)CCN(CCC(C#N)(c2ccccc2)c2ccccc2)CC1 | 7.93 µM (active) | 
CC(O)CCO (stereo not given) | inactive | 
O=[N+]([O-])c1cc(Cl)c(Cl)c(Cl)c1 |  | -3.46%
Cc1ccc(CCl)cc1 |  | -0.91%
Nc1ccccc1Cl |  | 3.77%
O=C(O)C(Br)Br | inactive | 
Nc1ccc(Cl)cc1 |  | -2.85%
CC(C)(C)OOC(C)(C)CCC(C)(C)OOC(C)(C)C |  | 0.0743%
CC(=NC#N)N(C)Cc1ccc(Cl)nc1 |  | 4.54%
COC[C@@H](NC(C)=O)C(=O)NCc1ccccc1 |  | 0.669% [at 30.3 µM]
CCOc1cc(C=O)ccc1O | inactive | 
CCCC1CCCCN1 (stereo not given) |  | 1.43% [at 30.3 µM]
O=Cc1ccccc1 |  | -0.999%
CC(C)(c1ccccc1)c1cc(-n2nc3ccccc3n2)c(O)c(C(C)(C)c2ccccc2)c1 |  | 0.0332% [at 30.3 µM]
C#CCO |  | -3.39%
Cc1cccc(N=Nc2ccc(N(C)C)cc2)c1 | inactive | 
O=C(NCc1cccnc1)Nc1ccc([N+](=O)[O-])cc1 |  | -2.7%
CC1(C)CC(=O)CC(C)(C)N1[O] |  | 3.65%
O=C(O)COc1ccccc1 | inactive | 
OC[P+](CO)(CO)CO | inactive | 

Compound | Potency | activation
CN=C=S | inactive | 
[O-][Cl+]O |  | -5.87%
O=C(O)C(Cl)Br (stereo not given) |  | -3%
Cc1cccc(C)c1NC(=O)CN1CCCC1=O | inactive | 
O=C(O)C1C2CCC(O2)C1C(=O)O (stereo not given) | inactive | 
O=[N+]([O-])c1ccccc1O | inactive | 
Cl/C=C\C[N+]12CN3CN(CN(C3)C1)C2 |  | -1.59%
O=P(O)(Oc1ccccc1)Oc1ccccc1 |  | -6.65%
C(CCOCC1CO1)COCC1CO1 (stereo not given) |  | 8.6%
CC1COC2(c3ccccc3Cl)c3cc(Cl)ccc3NC(=O)CN12 (stereo not given) |  | -4.29% [at 30.3 µM]
Nc1ccc2ccccc2c1 | inactive | 
CCNc1nc(NC(C)(C)C)nc(SC)n1 | inactive | 
CCCSC(=O)Cl |  | 0.0084%
Cn1c(N)nc2c3cccnc3ccc21 |  | -0.555%
COc1ccc(C=O)cc1 | inactive | 
CCCCCCCCCCCCCCCCn1cc[n+](C)c1 | inactive | 
CCCC[N+]1(C)CCCC1 (tested in a mixture with another compound) |  | -0.144%
C1CS1 |  | -4.82%
C=CC(=O)OCC(C)C |  | 2.81%
CCOP(=S)(OCC)Oc1ccc2c(C)c(Cl)c(=O)oc2c1 |  | -1.3%
